Structures are written as SMILES. Several values for one entry are separate records, joined by “and”; a condition that tells them apart may be missing. Equal entries are not always repeated. The panel holds about 83,000 compounds, 20% with a hit somewhere; the sample as a whole holds those more often.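 Negative percent growth values reflect cell death: -40 means 40% of the cells present at the start died, and -100 means all died.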 Activity calls are given as the source filed them. The calls were made as follows: active = growth percent below 10; inactive = the rest.

Assay in all cases: NCI-60 one-dose screen, 48 h (100 = growth as untreated, 0 = no growth, -100 = all killed)
Common to all, as to settings: 10 µM unless noted

Assay [1] relates to SR leukemia.
For assay [2], the system named is RPMI-8226 leukemia.
For assay [3], the system named is OVCAR-8 ovarian.
Assay [4] concerns OVCAR-4 ovarian.
For assay [5], the system named is SK-OV-3 ovarian.
For assay [6], the system named is IGROV1 ovarian.
Assay [7] concerns OVCAR-3 ovarian.
In assay [8] the test system is HS 578T breast.
Assay [9] relates to NCI/ADR-RES ovarian.
The subject of assay [10] is OVCAR-5 ovarian.

Take `COc1ccc(N2CCN(S(=O)(=O)c3oc(-c4ccccc4)nc3C#N)CC2)cc1`: the growth in [1] is 6.1% (active); in assay [2] it was 41.4% (inactive); in assay [3] it was 60.2% (inactive); in assay [4] it was 86.7% (inactive); in [5], 113% (inactive); in [6], 54.6% (inactive). Besides, the values for the growth in [7], in assay [8] and in assay [9] were 73.3% (inactive), 104% (inactive) and 91% (inactive), respectively.

Take `CC/C(=C(/c1ccc(Cl)cc1)c1ccc(OCCN2CCOCC2)cc1)c1ccccc1`: the growth in assay [1] is 85.1% (inactive); in assay [2], 80.3% (inactive); in [3], 91.6% (inactive); in assay [4], 100% (inactive); in assay [5], 116% (inactive); in assay [6], 108% (inactive). Besides, the growth in assay [7] was 96% (inactive); in [8], 99.2% (inactive); in assay [9], 103% (inactive).

In the case of `CCCCC1COc2cccc3c2N1C=C/C3=C\C(=O)N(C)c1cccc(Cl)c1` (stereo unspecified), the growth in assay [1] was 94.9% (inactive); in [2] it was 92.3% (inactive); in assay [3], 97.1% (inactive); in [10], 102% (inactive); in assay [5], 95.3% (inactive); in assay [6] it was 103% (inactive). The results for the growth in assay [7], in assay [8] and in assay [9] were 96.4% (inactive), 99.8% (inactive) and 97.7% (inactive), respectively.

Consider `N#Cc1c(-c2cccc(F)c2)cc(-c2cccnc2)[nH]c1=O`, for which the growth in assay [1] is 91.3% (inactive); in assay [2], 98.8% (inactive); in assay [3], 100% (inactive); in assay [4], 113% (inactive); in assay [5], 99.6% (inactive); in assay [6], 110% (inactive). The growth in [7] was 108% (inactive); in assay [8] it was 104% (inactive); in assay [9], 105% (inactive).

For the compound `CCN(CC)CCCN1C(=O)c2c(c(C)c3c(oc4cc(OC)ccc43)c2C)C1=O`, the growth in assay [1] is -4.78% (active); in [2], 91.6% (inactive); in assay [3], 17% (inactive); in assay [4], 111% (inactive); in assay [5], 129% (inactive); in assay [6], 86.6% (inactive). Besides, the growth in assay [7] was 110% (inactive); in assay [8], 108% (inactive); in [9], 96% (inactive).

As for `CC(=O)N1N=C(c2ccc(Nc3nc(Nc4ccc(F)cc4)nc(Nc4ccc(Cl)cc4)n3)cc2)CC1c1ccc(N(C)C)cc1` (stereo unspecified), the growth in [1] is -9.66% (active); in [2] it was 55% (inactive); in assay [3], 40.2% (inactive); in [4] it was 47.8% (inactive); in assay [5], 85.1% (inactive); in assay [6], 60.8% (inactive). For the same compound, the growth in assay [7] is 63.5% (inactive); in assay [8], 24.6% (inactive); in [9], 48.3% (inactive).

As for `CCCCCCCC/C=C\CCCCCCCCOc1ccccc1CC(=O)NCC[N+]1(C)CCOCC1`, the growth is 30% (inactive) in assay [1]; 77.7% (inactive) in [2]; 78.1% (inactive) in assay [3]; 102% (inactive) in [4]; 75.3% (inactive) in assay [5]; 25.2% (inactive) in assay [6]. Besides, the values for the growth in assay [7], in [8] and in assay [9] were 101% (inactive), 92.9% (inactive) and 97.9% (inactive), respectively.

Take `O=Nc1ccc(NO)c2ccccc12`: the growth in [1] is 106% (inactive) and 43.8% (inactive); in [2], 92.2% (inactive) and 54.7% (inactive); in [3], 97.9% (inactive) and 87% (inactive); in assay [4], 92.3% (inactive) and 35.8% (inactive); in assay [6], 86.1% (inactive) and 61.5% (inactive); in [7], 98.7% (inactive) and 0.0919% (active). In addition, the growth in assay [8] was 85.4% (inactive) and 96.3% (inactive); in [9], 97.5% (inactive) and 14.5% (inactive).

For `OCc1cc(CN2CCCCC2)c(O)c2ncccc12`, the growth in assay [1] is 27% (inactive); in assay [2] it was 71.9% (inactive); in [3] it was 50.5% (inactive); in assay [4], 34.9% (inactive); in [5], 49.4% (inactive); in assay [6], 52.7% (inactive). Further, the growth in assay [8] was 85.6% (inactive); in [9], 8.71% (active).

For the compound `CCN(CC)CC#CCOC(=O)[C@]1(C)CCC[C@]2(C)c3ccc(C(C)C)cc3CC[C@@H]12`, the growth was 79.3% (inactive) in [1]; 21.3% (inactive) in assay [2]; 94.2% (inactive) in [3]; 71.3% (inactive) in assay [4]; 89.2% (inactive) in assay [5]; 86.2% (inactive) in assay [6]. Also, the growth in [7] is 90.6% (inactive); in assay [8] it was 90.2% (inactive); in assay [9], 84.5% (inactive).

Take `Cn1c(=O)c2c(nc(Nc3cc(=O)[nH]c(=O)[nH]3)n2Cc2ccccc2)n(C)c1=O`: the growth in [1] is 90.7% (inactive); in assay [2], 87.9% (inactive); in assay [10] it was 96.9% (inactive); in assay [4], 52.4% (inactive); in [5] it was 24.6% (inactive); in assay [6], 89.4% (inactive). For the same compound, the results for the growth in assay [7], in assay [8] and in [9] were 0.369% (active), -16.6% (active) and 99.7% (inactive), respectively.

`O=C(Nc1ccc(Cl)c(Cl)c1)Nc1ccc(Cl)c(Cl)c1`: the growth in assay [1] was -16.6% (active) and 28.9% (inactive); in assay [2], -36.5% (active) and 10.6% (inactive); in assay [10], -85.3% (active) and 41.8% (inactive); in [4], -86.4% (active); in assay [5] it was -87% (active) and 29.5% (inactive); in [6], -86.4% (active) and 4.75% (active). The growth is -95.3% (active) and 6.41% (active) in assay [7]; -45% (active) and 48.8% (inactive) in assay [8]; -54.9% (active) and 14.6% (inactive) in [9].
